Screening data: PubChem, National Center for Advancing Translational Sciences (NCATS)
In the library only some 9.8% were active in any assay of this set; here they are far more common.
HTT aggregate: mutant huntingtin aggregation inhibition; PC12 HttQ103-GFP aggregates, Acumen cytometry, 40 h; Potency, µM (highest dose often 46.1 µM), most hits filed as inhibitors; actives 1.1% (n = 220,000); AID 1688; active = well fitted curve in the direction sought with a large enough effect; inconclusive = small, poorly fitted or top-dose-only effect, or another doubt; inactive = no such curve, though single readings can be large; an effect the other way counts as inactive or inconclusive; also: nearly all actives have a fitted effect of over 60% in size
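Multiplexed with ATP-based cell death, this channel scores GFP aggregates in PC12 cells expressing inducible HTTex1-Q103-GFP. Induction used 100 nM tebufenozide; compounds were tested in concentration series.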
KDM4E inh: JMJD2E (human) inhibition | JMJD2E catalytic domain, FDH-coupled NADH fluorescence (FDH is formaldehyde dehydrogenase) | Potency, µM (doses to about 57.1 µM), most hits filed as inhibitors | actives 1.6% (n = 230,000); also: nearly all actives have a fitted effect of over 50% in size
ALDH1A1 block: inhibitors of human aldehyde dehydrogenase 1A1. P00352. actives 7.3% (n = 220,000). Potency, µM (doses to about 75.3 µM), actives largely listed as inhibitors. Purified ALDH1A1, NADH fluorescence, propionaldehyde substrate. AID 1030
Target sequence (P00352 whole entry, looked up): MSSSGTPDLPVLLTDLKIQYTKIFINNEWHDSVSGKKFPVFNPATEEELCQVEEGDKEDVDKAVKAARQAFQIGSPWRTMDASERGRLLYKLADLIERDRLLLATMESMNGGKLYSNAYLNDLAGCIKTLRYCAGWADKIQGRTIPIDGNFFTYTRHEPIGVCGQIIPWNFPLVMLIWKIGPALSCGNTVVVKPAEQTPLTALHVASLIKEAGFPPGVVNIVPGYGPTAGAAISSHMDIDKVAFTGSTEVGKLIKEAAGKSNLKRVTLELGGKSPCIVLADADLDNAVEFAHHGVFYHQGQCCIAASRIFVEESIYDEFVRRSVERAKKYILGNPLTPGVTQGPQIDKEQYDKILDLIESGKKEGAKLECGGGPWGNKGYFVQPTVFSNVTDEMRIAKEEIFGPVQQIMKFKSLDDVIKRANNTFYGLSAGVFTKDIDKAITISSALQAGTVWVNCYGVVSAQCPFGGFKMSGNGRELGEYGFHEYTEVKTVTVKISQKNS
HTT ATP protect: Huntington cell model cytoprotection by ATP luminescence | PC12 HTT-Q103 induced, cytoprotection, ATP luminescence, 40 h | Potency, µM (highest dose often 56.4 µM), hits mostly activators | actives 0.14% (n = 230,000); active = well fitted curve in the direction sought with a large enough effect; inconclusive = small, poorly fitted or top-dose-only effect, or another doubt; inactive = no such curve, though single readings can be large; an effect the other way counts as inactive or inconclusive; also: nearly all actives have a fitted effect of over 45% in size
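PC12 cells with ecdysone-inducible HTT exon 1 Q103-GFP, induced with 100 nM tebufenozide and co-treated with library compounds in a dose series (1536-well, 1500 cells/well). Cytoprotection read as ATP content by ATPlite luminescence.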
HPGD inh: blocks human HPGD enzyme activity; Potency, µM, actives largely listed as inhibitors; P15428; AID 894; purified HPGD, NADH fluorescence kinetic, PGE2 substrate; actives 4.3% (n = 150,000)
Target sequence (P15428 whole entry, looked up): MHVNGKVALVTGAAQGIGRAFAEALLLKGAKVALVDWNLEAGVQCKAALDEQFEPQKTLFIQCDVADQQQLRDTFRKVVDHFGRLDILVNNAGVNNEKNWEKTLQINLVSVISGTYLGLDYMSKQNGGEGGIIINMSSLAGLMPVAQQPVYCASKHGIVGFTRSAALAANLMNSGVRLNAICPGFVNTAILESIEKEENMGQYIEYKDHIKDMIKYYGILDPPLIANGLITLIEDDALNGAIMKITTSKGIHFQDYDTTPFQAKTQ
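NADH formation kinetics: reaction with 30 uM PGE2 and 1 mM NAD+ (final), 20 nM enzyme, Tris-HCl pH 8 with Tween 20, after 15 min compound preincubation at room temperature. Fluorescence change, last versus first of five reads.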
CBFb RUNX1 block: CBF-beta/RUNX1 interaction disruption. Q01196+Q13951. AlphaScreen CBFb-His/RUNX1-biotin binding, biochemical. Potency, µM (titrated, usually from 59.8 µM), most hits filed as inhibitors. 230,000 tested, under 10 active; active = well fitted curve in the direction sought with a large enough effect; inconclusive = small, poorly fitted or top-dose-only effect, or another doubt; inactive = no such curve, though single readings can be large; an effect the other way counts as inactive or inconclusive
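CBF-beta (His) and RUNX1 (biotin), 30 nM each; 20 min preassociation; + compound, 15 min; + beads 50 ng each (Ni, streptavidin), 90 min; RT; AlphaScreen read.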
Large screens that a line does not name were inactive. Unless noted, calls follow the shape of the dose curve; as a rule, active = well fitted inhibition curve with a large enough effect (not every such curve was filed as active); inconclusive = small, poorly fitted or top-dose-only effect, or another doubt; inactive = no such curve, though single readings can be large or run the other way.

Cc1cccc(C2c3[nH]c4ccccc4c3CCN2C(=O)c2ocnc2C)n1 (stereo unspecified)	KDM4E inh 22.4µM, ALDH1A1 block inconclusive (no result: HPGD inh)
O=C(CSc1nnc2ccc(-c3cccnc3)nn12)Nc1ccc(F)cc1F	none (no result: HPGD inh)
C/C=C/C=N/NC(=O)CN(c1ccc(Br)cc1)S(=O)(=O)c1ccccc1	none (no result: HTT ATP protect)
Cc1ccccc1C(=O)O/N=C1\CCS(=O)(=O)c2sccc21	none
CC[C@H](C)[C@H](NC(=O)[C@H](CO)NC(=O)[C@H](C)NC(=O)[C@H](C)NC(=O)[C@H](CCC(N)=O)NC(=O)[C@H](CCCCN)NC(=O)[C@H](CCCN=C(N)N)NC(=O)[C@@H](N)CS)C(=O)N[C@@H](CCCCN)C(=O)N[C@H](C(=O)N[C@@H](C)C(=O)N[C@H](C(=O)N[C@@H](CO)C(=O)O)C(C)C)C(C)C	none (no result: HTT aggregate, KDM4E inh, ALDH1A1 block, HTT ATP protect, HPGD inh)
Cc1cc(C)c(C#N)c(SCC(O)CS(=O)(=O)Cc2ccccc2)n1 (stereo unspecified)	ALDH1A1 block 28µM
Cc1ccc(O)c(N)c1	ALDH1A1 block inconclusive (no result: HTT aggregate, KDM4E inh)
CC[n+]1c(/C=C/c2c[nH]c3ccccc23)ccc2cc(C)ccc21	HTT aggregate 8.9µM (no result: HPGD inh)
COc1ccc(N(C)S(=O)(=O)c2cccc(C(=O)NCC3CCCO3)c2)cc1 (stereo unspecified)	HTT aggregate inconclusive, ALDH1A1 block inconclusive
Cc1cccc(N(CC(=O)NCc2ccc3c(c2)OCO3)C(=O)CCC(=O)Nc2ccccn2)c1C	ALDH1A1 block 28µM
O=C(NN=C1CCCC1)c1[nH]c2ccc(Br)cc2c1-c1ccccc1	KDM4E inh inconclusive, ALDH1A1 block 18µM (no result: HPGD inh)
Cn1c(N)c(C(=O)COC(=O)c2ccc(Cl)c(S(=O)(=O)N3CCCC3)c2)c(=O)n(C)c1=O	HTT ATP protect inconclusive (no result: ALDH1A1 block, HPGD inh)
CC1=C(C(=O)OCc2ccc3c(c2)OCO3)C(c2ccccc2OCc2ccccc2)NC(=O)N1 (stereo unspecified)	HTT aggregate inconclusive, KDM4E inh inconclusive
Cc1nn(Cc2cccc(C(=O)NN)c2)c(C)c1Cl	none (no result: ALDH1A1 block, HPGD inh)
CC1=C(C(=O)OCc2ccc3c(c2)OCO3)C(c2ccccc2)NC(=O)N1 (stereo unspecified)	HTT aggregate 2.8µM, ALDH1A1 block inconclusive
CCCCc1c(C)nc2ccc(Br)cc2c1SCCC#N	HTT aggregate inconclusive
O=C(CNC(=O)c1ccncc1)N/N=C/c1ccc(O)cc1O	KDM4E inh 20µM (no result: HPGD inh)
O=C(/C=C/c1ccccc1)c1ccccc1	none (no result: HTT ATP protect)
Cc1ccc(-c2cn(-c3ccccc3)c3[n+]2CCCS3)cc1	HTT aggregate 1.8µM
Cc1snnc1C(=O)NC(=S)Nc1ccccc1	ALDH1A1 block inconclusive (no result: HPGD inh)
CC(C)n1nnnc1SCC(=O)N1CCN(C(=O)c2ccco2)CC1	ALDH1A1 block 25µM, HTT ATP protect inconclusive
CCOC(=O)C1CN(S(=O)(=O)c2ccc(C)cc2)c2cc(S(=O)(=O)CC)ccc2O1 (stereo unspecified)	ALDH1A1 block inconclusive
CCc1ccc(NC(=O)CSc2nc3ccccc3c(=O)n2CCCC(=O)NCCCN2CCOCC2)cc1	none (no result: HPGD inh)
CC(C)CC(NC(N)=O)C(=O)Nc1ccc2c(c1)OCO2 (stereo unspecified)	ALDH1A1 block 18µM, CBFb RUNX1 block inconclusive (no result: HPGD inh)
CC1CCc2c(sc3nc(CN4CCOCC4)nc(Sc4ccccc4)c23)C1 (stereo unspecified)	ALDH1A1 block 25µM
CCCNc1sc(S(=O)(=O)CCC)nc1S(=O)(=O)c1ccc(C)cc1	ALDH1A1 block 10µM (no result: HTT ATP protect, HPGD inh)
O=C(CN1CCC(n2nnc3cc(F)ccc32)CC1)NCCc1nc2ccccc2[nH]1	none
O=C(NCc1ccccc1)c1ccc2c(c1)C(=O)N(CC1CCCO1)C2=O (stereo unspecified)	ALDH1A1 block 5µM
Cc1ccc(S(=O)(=O)N2CCOCC2)cc1NC(=O)c1cc2c(s1)CCC2	ALDH1A1 block inconclusive
CC(C)c1ccc(NCCC(=O)c2cccs2)cc1	ALDH1A1 block 2.82µM
NC(=O)C1CCN(C(=O)c2ccc3c(=O)n(Cc4ccco4)c(SCC(=O)c4ccccc4)nc3c2)CC1	ALDH1A1 block 14µM (no result: HPGD inh)
O=C(Nc1ccc2c(c1)OCCO2)C1CCN(c2nnnn2-c2ccccc2)CC1	ALDH1A1 block 3.55µM
CCOC(=O)C1CCN(C(=O)c2cccnc2Oc2ccc(Cl)cc2)CC1	none (no result: ALDH1A1 block, HPGD inh)
OCCN(CC(O)Cn1ccc2ccccc21)CC(O)Cn1ccc2ccccc21 (stereo unspecified)	ALDH1A1 block 28µM
Cn1c(N)c(C(=O)c2ccc(F)cc2F)c(=O)n(C)c1=O	HTT aggregate inconclusive (no result: HPGD inh)
CN1CCN(C(=O)/C=C/c2ccc3c(c2)OCO3)CC1	HPGD inh inconclusive (no result: HTT ATP protect)
COc1ccccc1C(=O)N=c1sc2c(C)ccc(OC)c2n1C	KDM4E inh inconclusive (no result: ALDH1A1 block, HPGD inh)
COc1ccc(NC(=O)COc2ccc(C(=O)NC3CCCc4ccccc43)cc2OC)cc1 (stereo unspecified)	none
CCOc1ccc(NC(=O)CSc2nc3ccccc3c(=O)n2CCCC(=O)NCCCN2CCCC2=O)cc1	ALDH1A1 block 7.9µM (no result: HPGD inh)
CNC(=O)c1nnsc1S(=O)c1ccc(Cl)cc1 (stereo unspecified)	HTT aggregate 14µM, ALDH1A1 block 22µM (no result: HPGD inh)
COc1ccc(NC(C)=O)cc1NC(=O)CN1CCN(C(=O)c2ccco2)CC1	none
CC(C)(C(=O)Nc1nccs1)c1ccccc1	none (no result: HPGD inh)
O=C(OCn1ncc(Cl)c(Cl)c1=O)c1ccccc1Cl	HTT aggregate inconclusive, ALDH1A1 block 2µM
CC1(C)CC(=O)C(C=Nc2ccncc2)=C(O)C1	none (no result: HTT aggregate, KDM4E inh, ALDH1A1 block, HPGD inh, CBFb RUNX1 block)
Nc1cc(C(F)(F)F)ccc1-n1cccc1	ALDH1A1 block inconclusive (no result: HPGD inh)
Cc1cc(C(=O)CSc2nc3ccccc3c(=O)[nH]2)c(C)n1C	HPGD inh 22µM
O=C(CC(c1ccccc1)c1ccccc1O)N1CCCC1 (stereo unspecified)	HPGD inh 1.8µM
CN(C)/C=C/C(=O)/C=C/c1cn(-c2ncc(C(F)(F)F)cc2Cl)c2ccccc12	KDM4E inh inconclusive, HPGD inh 14.1µM
Cc1ccc(NC(=O)c2cc(=O)c3ccccc3o2)cc1S(=O)(=O)N1CCCCC1	ALDH1A1 block 32µM (no result: HPGD inh)
Cc1ccc2oc(=O)c3cc(C(=O)N4CCN(C)CC4)sc3c2c1	KDM4E inh inconclusive (no result: ALDH1A1 block, HPGD inh)
CCOC(=O)c1cnc(SC)nc1NCCOC	ALDH1A1 block inconclusive (no result: HPGD inh)
CCOCC(=O)Nc1ccc(Br)c(C)c1	ALDH1A1 block 14.1µM (no result: HPGD inh)
CN(C)c1ccc(CN(C(=O)/C=C/c2ccccc2Cl)C2CCS(=O)(=O)C2)cc1 (stereo unspecified)	none (no result: ALDH1A1 block, HPGD inh, CBFb RUNX1 block)
CC(C)n1c(C(F)(F)F)nc2cc(C(=O)N3CCCCC3)ccc21	none (no result: ALDH1A1 block, HPGD inh)
